From PubChem
This is a sample that favours compounds with a hit; in the whole collection about 4.8% have one here.
ATXN2 expr inh: reduces ATXN2 reporter expression in HEK-293 cells | hit rate 0.72% among 360,000 | AID 1745845 | HEK-293 ATXN2-luciferase reporter, luminescence, 24 h | Potency, µM (titrated, usually from 57 µM), inactives show at the top dose activity change, negative = inhibition, usual class: inhibitors; further: potency means the concentration at half of the fitted maximal effect; on the % scale 0 is the no-effect control and ±100 the full control effect; nearly all actives have a fitted effect of over 55% in size
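qHTS (up to 57 uM final) was run with 24 h compound exposure of reporter cells at 37 °C. Each well was multiplexed: SteadyGlo luminescence measured ATXN2-luciferase expression after a fluorogenic Gly-Phe-AFC viability readout (25 uM final).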
IL1B secr inh: blocks inflammasome-driven IL-1 beta release. hit rate 4.7% among 360,000. AID 743279. THP-1 LPS/ATP IL-1B secretion, AlphaLISA, 16 h; stronger effect = lower value. activity change, % at 57.5 µM; in the data active means activity change below about -50%; inconclusive means mostly about -30% to -49%; further: on the % scale 0 is the no-effect control and ±100 the full control effect
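Secreted IL-1B measured by AlphaLISA bead assay after 16 h compound exposure of THP-1 cells; compounds (final up to 57.5 uM) added 1 h before LPS (250 ng/mL) and ATP (1.25 mM) stimulation; lower signal means less secretion.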
USP2a block: blocks human ubiquitin-specific protease USP2a; O75604; USP2 core, Ub-CHOP2 coupled fluorogenic reporter, 485/531; Potency, µM (top dose mostly 38.3 µM), for the others: top-dose activity change, negative = inhibition, usual class: inhibitors; hit rate 0.01% among 330,000; AID 463254;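 further: potency means the concentration at half of the fitted maximal effect; plate controls were DMSO wells for no effect and full inhibition by NEM control for full effect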
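Deubiquitinase activity read as fluorescence (485/531 nm) after Ub-CHOP2 cleavage activates the enterokinase reporter on its substrate; USP2 core 10nM, Ub-CHOP2 and substrate 25nM each, 30min compound preincubation then 60min RT; data normalized to NEM, curves fitted.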
USP1 inh: USP1/UAF1 (human) deubiquitinase inhibition; Potency, µM (highest dose often 57.1 µM), for the others: at the top dose activity change, negative = inhibition, usual class: inhibitors; hit rate 0.23% among 390,000; O94782; recombinant USP1/UAF1, Ub-Rhodamine cleavage fluorescence; further: potency means the concentration at half of the fitted maximal effect; on the % scale 0 is the no-effect control and ±100 the full control effect; nearly all actives have a fitted effect of over 60% in size
Target sequence (O94782 whole entry, looked up): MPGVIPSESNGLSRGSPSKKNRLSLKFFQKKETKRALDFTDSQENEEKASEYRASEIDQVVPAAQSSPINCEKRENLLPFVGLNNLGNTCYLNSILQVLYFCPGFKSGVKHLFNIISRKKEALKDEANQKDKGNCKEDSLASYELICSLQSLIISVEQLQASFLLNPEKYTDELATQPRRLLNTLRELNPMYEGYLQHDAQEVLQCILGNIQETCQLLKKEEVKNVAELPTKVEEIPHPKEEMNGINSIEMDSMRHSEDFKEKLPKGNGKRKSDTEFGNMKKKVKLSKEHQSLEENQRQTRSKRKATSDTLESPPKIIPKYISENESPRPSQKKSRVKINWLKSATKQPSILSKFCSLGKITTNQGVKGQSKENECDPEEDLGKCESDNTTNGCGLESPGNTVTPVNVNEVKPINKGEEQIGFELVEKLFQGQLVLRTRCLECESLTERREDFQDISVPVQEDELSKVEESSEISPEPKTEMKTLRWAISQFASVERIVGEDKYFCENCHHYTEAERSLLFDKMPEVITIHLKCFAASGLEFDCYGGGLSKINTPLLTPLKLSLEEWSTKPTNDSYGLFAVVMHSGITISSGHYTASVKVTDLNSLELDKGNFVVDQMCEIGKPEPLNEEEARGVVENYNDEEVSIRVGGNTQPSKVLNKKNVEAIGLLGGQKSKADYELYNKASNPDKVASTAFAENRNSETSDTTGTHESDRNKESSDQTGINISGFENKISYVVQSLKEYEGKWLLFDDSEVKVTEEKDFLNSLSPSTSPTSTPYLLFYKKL
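In this screen, compounds sit with the deubiquitinase complex (1nM) for 15 min at room temperature before Ub-Rho is added at 150nM final. Fluorescence rise is then followed for 6 reads every 60 seconds.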
S2 tox: cell viability loss in ATXN counter-screen. S2 cells (HEK-293 line with an ATXN2-luciferase reporter) viability, CellTiter-Fluor protease fluorescence, 24 h. Potency, µM (series often up to 56.7 µM), usual class: cytotoxic. hit rate 0.49% among 400,000. AID 651635; further: potency means the concentration at half of the fitted maximal effect; nearly all actives have a fitted effect of over 40% in size
* hit, by the source's call; i = inactive; ? = inconclusive; / = no result shown. Unless noted, the call rests on the fitted dose curve; in most records, active means well fitted curve in the direction sought with a large enough effect; inconclusive means small, poorly fitted or top-dose-only effect, or another doubt; inactive means no such curve, though single readings can be large; an effect the other way counts as inactive or inconclusive.

SMILES | ATXN2 expr inh | IL1B secr inh | USP2a block | USP1 inh | S2 tox
CC1(C)CC(NS(=O)(=O)c2ccc(C(C)(C)C)cc2)CC(C)(C)N1 | -19% | -29 | 0% | -19% | i
C[C@H](CO)N1C[C@H](C)[C@@H](CN(C)S(=O)(=O)c2ccccc2)Oc2c(NC(=O)NC3CCCCC3)cccc2C1=O | -17% | -51* | 0% | -14% | ?
Cc1ccc(-c2csc(N=C(N)N)n2)cc1 | 17% | -61* | 0% | -6% | i
Cc1cccc(-c2cc3nc(C)cc(NCCCn4ccnc4)n3n2)c1 | -7% | -106* | 4% | -31% | ?
COCCN(C(=O)COC(=O)/C=C/c1nc2ccccc2s1)c1c(N)n(Cc2ccccc2)c(=O)[nH]c1=O | 12% | -96* | 2% | -21% | i
O=c1cc(-c2ccccc2Cl)oc2c(NS(=O)(=O)c3cc(Cl)cc(Cl)c3O)ccc(O)c12 | ? | 2 | -6% | 25µM* | 32µM*
C=CCc1cc(Cl)ccc1OCCN(C)C | -16% | -11 | 0% | 0% | i
O=C(O)c1cc([N+](=O)[O-])ccc1NCCCc1ccccc1 | 9% | -6 | / | 10% | i
COc1ccccc1C(=O)NNC(=O)c1ccc(Br)o1 | 47% | 3 | -1% | 0% | i
COc1ccc(C(=O)Nc2ccccc2C(=O)NCc2ccco2)cc1OC | 0% | -2 | 6% | -13% | i
COC(=O)[C@H](CCCN=C(N)N)NS(=O)(=O)c1ccc(C)cc1 | 1% | / | / | / | /
O=C(CN1CCN(Cc2ccccc2)CC1)Nc1cccc(S(=O)(=O)N2CCCCCC2)c1 | -38% | -69* | -1% | -26% | ?
CCOc1ccc(-n2c(SCc3cc(=O)oc4cc(C)ccc34)nnc2-c2cccnc2)cc1 | 6% | -54* | 2% | -6% | i
COc1ccccc1-c1cc2c(c(OC)c1)OCCN(CCC(C)c1ccc(C)o1)C2 (centres undefined) | / | / | / | / | i
CCN(CC)CCCOc1ccc(Cl)c(Cl)c1 | -20% | -73* | 1% | 1% | i
C[C@@H]1CN([C@@H](C)CO)C(=O)CCCn2nncc2CO[C@@H]1CN(C)C(=O)Nc1ccnc(N2CCOCC2)c1 | 4% | 18 | / | -23% | i
CCN(CC)CCOc1ccc2c(c1)C(=NO)c1cc(OCCN(CC)CC)ccc1-2 | 11µM* | -105* | 4% | 5% | 8.9µM*
C[N+](C)(CCOc1ccccc1)Cc1cccs1 | 1% | / | / | / | i
O=C1C(=C2CCc3ccccc32)Cc2ccccc21 | 49% | 5 | / | -18% | i
O=C(Nc1ccc(OC(F)F)cc1)c1ccccn1 | 4% | 2 | 1% | -10% | i
Cc1cncn1CCc1nc2c3ccccc3nc(SCC(=O)Nc3ccc(F)cc3)n2n1 | 10% | / | / | -17% | i
O=C(CNc1cccc([N+](=O)[O-])c1)NCCCc1ccccc1 | -1% | -96* | 0% | 1% | i
BrC(=C\c1ccccc1)/C=N/Nc1ccc2nncn2n1 | 7% | -86* | 2% | ? | i
Cc1ccc2nc(C3CCCCC3)c(Cc3cccc(F)c3)n2c1 | ? | -6 | / | / | ?
CN1C(=O)C(O)(CC(=O)c2ccc3c(c2)OCO3)c2ccccc21 (centres undefined) | 4% | 3 | 1% | -4% | i
O=C(N/N=C/c1ccc([N+](=O)[O-])o1)c1ccc(NS(=O)(=O)c2cccs2)cc1 | ? | -54* | 3% | -13% | ?
